In all, about 310,000 compounds went through this assay and about 14,000 (4.5%) showed an effect of 50% or more. The effect is printed as a negative number. The list comes from a sample in which strong results are over-represented; it also holds similar structures and randomly drawn compounds.
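Note: peak tail current of the secondary pulse compared with the same well before compound.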

human ether-à-go-go-related gene (hERG) potassium channel, sequence (Q12809 whole entry, looked up): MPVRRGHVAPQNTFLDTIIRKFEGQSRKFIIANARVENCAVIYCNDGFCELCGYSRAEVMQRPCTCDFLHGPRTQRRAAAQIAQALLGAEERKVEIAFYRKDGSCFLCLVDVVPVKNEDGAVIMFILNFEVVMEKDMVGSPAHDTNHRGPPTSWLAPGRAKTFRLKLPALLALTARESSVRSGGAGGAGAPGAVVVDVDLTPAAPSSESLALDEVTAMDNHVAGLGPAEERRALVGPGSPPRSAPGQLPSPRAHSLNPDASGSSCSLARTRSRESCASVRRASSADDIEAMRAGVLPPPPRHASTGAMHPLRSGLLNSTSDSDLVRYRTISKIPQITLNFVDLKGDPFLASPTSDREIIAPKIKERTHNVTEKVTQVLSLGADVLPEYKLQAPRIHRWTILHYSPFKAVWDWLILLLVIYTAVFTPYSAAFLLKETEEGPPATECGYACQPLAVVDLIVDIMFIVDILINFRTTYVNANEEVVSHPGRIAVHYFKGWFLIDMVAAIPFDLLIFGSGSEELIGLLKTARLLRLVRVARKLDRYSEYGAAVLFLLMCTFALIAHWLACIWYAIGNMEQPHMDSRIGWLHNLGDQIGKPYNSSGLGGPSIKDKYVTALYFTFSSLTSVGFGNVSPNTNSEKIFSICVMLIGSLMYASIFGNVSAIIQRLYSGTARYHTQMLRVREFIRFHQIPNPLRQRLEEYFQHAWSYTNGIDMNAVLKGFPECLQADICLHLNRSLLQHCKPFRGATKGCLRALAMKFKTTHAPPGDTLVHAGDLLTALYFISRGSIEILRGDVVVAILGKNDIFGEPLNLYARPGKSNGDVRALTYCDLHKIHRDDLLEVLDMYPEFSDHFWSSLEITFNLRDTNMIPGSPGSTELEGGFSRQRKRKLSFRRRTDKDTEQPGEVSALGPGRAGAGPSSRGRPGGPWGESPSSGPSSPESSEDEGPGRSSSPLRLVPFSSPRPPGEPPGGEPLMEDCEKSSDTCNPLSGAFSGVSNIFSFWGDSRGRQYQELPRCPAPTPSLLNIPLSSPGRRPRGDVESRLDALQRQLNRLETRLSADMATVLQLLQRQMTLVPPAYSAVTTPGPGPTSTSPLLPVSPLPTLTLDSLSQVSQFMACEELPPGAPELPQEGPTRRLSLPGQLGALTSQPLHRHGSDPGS

The assay has as its target human ether-à-go-go-related gene (hERG) potassium channel (human, UniProt Q12809). Description: primary screen, population patch clamp on CHO cells stably expressing hERG; higher = less effect of the substance.
Take `COc1ccc(N2CCN(C(=O)COc3ccccc3)CC2)cc1`: the “hERG current change (%, negative = inhibition) at 10uM” value came out at -20.6%.

In the case of `COc1ccc(OCc2n(CC(=O)OC3CC(C)CCC3C(C)C)c3ccccc3[n+]2C)cc1.[Cl-]` (stereo not drawn), the “hERG current change (%, negative = inhibition) at 10uM” value is recorded as -76.4%.

For `COc1ccc(CCN(C)CC(O)COc2c(C)ccc(C)c2C)cc1OC` (stereo not drawn), the “hERG current change (%, negative = inhibition) at 10uM” value is recorded as -76%.

Regarding `CC(NCC(O)COCc1ccc(Cl)cc1)c1ccccc1.Cl` (stereo not drawn), the “hERG current change (%, negative = inhibition) at 10uM” value is -43.1%.

Consider `C/C(=N/NC(=O)c1cccs1)c1c(C)[nH]n(-c2nc3ccccc3s2)c1=O`, for which the “hERG current change (%, negative = inhibition) at 10uM” value amounted to 7.38%.

Take `Cc1cc(-c2ccc(C)c(S(=O)(=O)N3CCN(C(=O)c4ccco4)CC3)c2)on1`: the “hERG current change (%, negative = inhibition) at 10uM” value was -51.8%.

For `CCOc1c(Cl)cc(/C=C/C(=O)N(CC)CC(=O)NCc2cccs2)cc1OC`, the “hERG current change (%, negative = inhibition) at 10uM” value is listed as -55.4%.

For `CNC(=O)CSc1nnc(-c2ccco2)n1-c1cccc(OC)c1`, the “hERG current change (%, negative = inhibition) at 10uM” value worked out at -0.723%.

Regarding `CC(C)CN1CCC(=O)N([C@H](CN=[N+]=[N-])Cc2ccccc2)CC1`, the “hERG current change (%, negative = inhibition) at 10uM” value is -22.9%.

`COc1ccc(-c2nc3ccccc3c(=O)n2CCOc2cccc(C)c2C)cc1`: the “hERG current change (%, negative = inhibition) at 10uM” value was determined as 15%.

`COc1ccc(NC(=O)CCN2CCN(S(=O)(=O)c3ccc(F)cc3)CC2)cc1`: the “hERG current change (%, negative = inhibition) at 10uM” value was -6.32%.

For `O=C(CN1CC[n+]2c(-c3ccccc3)csc21)c1ccc(Br)cc1.[Br-]`, the “hERG current change (%, negative = inhibition) at 10uM” value is reported as -40.6%.

Consider `COc1ccc(CN(CC2CCC(C(=O)O)CC2)C(=S)Nc2cccc(C)c2)cc1` (stereo not drawn), for which the “hERG current change (%, negative = inhibition) at 10uM” value is listed as -2.44%.

Take `CCN1CCCC1CNC(=O)Cn1ncc2c(=O)oc3ccc(C)cc3c21` (stereo not drawn): the “hERG current change (%, negative = inhibition) at 10uM” value turned out to be -2.33%.

As for `CCNC(=O)c1c(O)c2ccccc2[nH]c1=O`, the “hERG current change (%, negative = inhibition) at 10uM” value is -62.5%.

With `CCCCN(CC)C(=O)Cc1c(C(=O)O)[nH]c2ccc(Cl)cc12`, the “hERG current change (%, negative = inhibition) at 10uM” value turned out to be 12.4%.

As for `NS(=O)(=O)c1cccnc1Nc1c(Cl)cccc1Cl`, the “hERG current change (%, negative = inhibition) at 10uM” value is 10.6%.

In the case of `FC(F)Oc1ccc(NC(=S)NCc2ccccc2)cc1`, the “hERG current change (%, negative = inhibition) at 10uM” value was determined as -36.9%.

As for `Cn1c(CCN2CCCCC2)nc2cc(NC(=O)C3CCCCC3)ccc21`, the “hERG current change (%, negative = inhibition) at 10uM” value is given as -60.2%.

Consider `CCc1cccc2c(C(=O)CN3C(=O)NC4(CCc5ccccc54)C3=O)c[nH]c12` (stereo not drawn), for which the “hERG current change (%, negative = inhibition) at 10uM” value is 10.4%.

For `COc1cccc(Cn2cccc(NC(=O)Nc3cccc(C#N)c3)c2=O)c1`, the “hERG current change (%, negative = inhibition) at 10uM” value is 6.1%.

With `CCOc1ccc(S(=O)(=O)N2CCCC(C(=O)N3CCN(c4ccccc4)CC3)C2)cc1` (stereo not drawn), the “hERG current change (%, negative = inhibition) at 10uM” value is reported as -56.3%.

On to `CCOC(=O)c1nn(-c2ccccc2C)c(=O)cc1OCC(=O)N1CCN(c2ccccc2)CC1`, for which the “hERG current change (%, negative = inhibition) at 10uM” value is listed as -24.6%.

For `CC1CCCCN1S(=O)(=O)c1ccc2[nH]c(=O)cc(C(=O)NCCCN3CCCCCC3)c2c1` (stereo not drawn), the “hERG current change (%, negative = inhibition) at 10uM” value was determined as 17%.

For `Nc1cc(C(=O)N2CCCC2)cc(C(=O)N2CCCC2)c1`, the “hERG current change (%, negative = inhibition) at 10uM” value was 11.9%.

Consider `Cc1nnc(NC(=O)CSc2ccc([N+](=O)[O-])cn2)s1`, for which the “hERG current change (%, negative = inhibition) at 10uM” value is reported as 17.9%.

In the case of `Cc1nc(SCC(=O)NCc2ccco2)nc(C)c1C`, the “hERG current change (%, negative = inhibition) at 10uM” value is recorded as -6.76%.

Take `CCN(CC)c1ccc(/C=N/NS(=O)(=O)c2ccc(CNC(C)=O)cc2)cc1`: the “hERG current change (%, negative = inhibition) at 10uM” value turned out to be 13.2%.

On to `CCOCCCNC(=O)CN1C(=O)COc2ccc(S(=O)(=O)N3CCC(C)CC3)cc21`, for which the “hERG current change (%, negative = inhibition) at 10uM” value is given as 6.25%.

As for `Br.C=CCn1c(=N)n(CC(=O)c2ccc(OC)cc2)c2ccccc21`, the “hERG current change (%, negative = inhibition) at 10uM” value is -43.7%.

`O=C(Nc1cc(Cl)cc(Cl)c1)C(NCCCO)c1ccccc1` (stereo not drawn): the “hERG current change (%, negative = inhibition) at 10uM” value is 3.1%.

For the compound `CN(C)S(=O)(=O)c1cccc(C(=O)OCC(=O)Nc2sccc2C#N)c1`, the “hERG current change (%, negative = inhibition) at 10uM” value amounted to -2.79%.

Consider `CCOC(=O)CNC(=O)CSc1nnc(-c2ccncc2)n1-c1ccc(Cl)cc1`, for which the “hERG current change (%, negative = inhibition) at 10uM” value is reported as -8.18%.

For the compound `CC(=O)c1ccc2c(c1)OCCOCCOc1ccc(C(C)=O)cc1OCCOCCO2`, the “hERG current change (%, negative = inhibition) at 10uM” value was -76.6%.

Turning to `Cc1cc2ccccc2c(=O)n1CC(=O)NCCC1=CCCCC1`, the “hERG current change (%, negative = inhibition) at 10uM” value is listed as 8.01%.

With `Cc1cc(N2CCN(c3ccccc3)CC2)n2cc(-c3ccccc3)nc2n1`, the “hERG current change (%, negative = inhibition) at 10uM” value is -75.3%.

Regarding `CCCCCc1cc(=O)oc2c(C(CCN3CCCCC3)c3ccc(OC)cc3)c(OC)cc(OC)c12` (stereo not drawn), the “hERG current change (%, negative = inhibition) at 10uM” value was -59.1%.

On to `Nc1nc(NCCCN2CCOCC2)nc(Nc2ccccc2)c1[N+](=O)[O-]`, for which the “hERG current change (%, negative = inhibition) at 10uM” value is reported as -36.5%.

Turning to `O=C(NC(=S)N1CCN(C/C=C/c2ccccc2)CC1)c1ccc(F)cc1`, the “hERG current change (%, negative = inhibition) at 10uM” value was -43.7%.

For the compound `Cc1ccc(C)c(S(=O)(=O)NCCCc2ccccc2)c1`, the “hERG current change (%, negative = inhibition) at 10uM” value is listed as -1.65%.

For `CCc1ccc(-c2nnn(Cc3nc4ccccc4s3)n2)cc1`, the “hERG current change (%, negative = inhibition) at 10uM” value is on record as -10.3%.

Regarding `Clc1ccc2c(c1)C(OC1CN3CCC1CC3)c1ccccc1CS2.O=C(O)/C=C\C(=O)O` (stereo not drawn), the “hERG current change (%, negative = inhibition) at 10uM” value was -50.6%.

For `CC(C)c1ccc(N(C)C(=O)Cc2c(C(=O)O)n(C)c3ccccc23)cc1`, the “hERG current change (%, negative = inhibition) at 10uM” value is given as 0.167%.

On to `CCCNC(=O)COC(=O)c1ccccc1OCc1ccc(Cl)cc1`, for which the “hERG current change (%, negative = inhibition) at 10uM” value is reported as -0.354%.

Consider `O=C(Nc1c(C(=O)c2ccccc2)oc2ccccc12)c1cc(-c2ccccc2O)n[nH]1`, for which the “hERG current change (%, negative = inhibition) at 10uM” value is on record as 9.34%.

These data come from publication PMC4336329 (PLoS ONE, 2015).
